Gal4-VP16 FLuc: Gal4-VP16 reporter inhibition counter-screen; actives 3.5% (n = 310,000); Potency, µM (highest dose often 53.6 µM), for inactives: at the highest dose activity, negative = inhibition, actives largely listed as inhibitors; Drosophila S2 Gal4-VP16 UAS-luciferase, luminescence, 20 h;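 further: Gal4-VP16 expression switched on by copper sulfate through the metallothionein promoter; on the % scale 0 is the no-effect control and ±100 the full control effect; nearly all actives have a fitted effect of over 50% in size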
KB-3-1 tox: kills parental KB-3-1 adenocarcinoma cells. actives 1.4% (n = 400,000). AID 1347075. KB-3-1 viability, CellTiter-Glo ATP luminescence, 72 h. Potency, µM (top dose mostly 46.1 µM), hits mostly cytotoxic; further: on the % scale 0 is the no-effect control and ±100 the full control effect; nearly all actives have a fitted effect of over 60% in size
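Screening of KB-3-1 cells (DMEM, 10% FBS, phenol-red free) ran from lowest to highest compound concentration; after 72 h at 37 °C viability was read luminescently and curves fitted.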
RORgamma inh: inhibitors of mouse ROR gamma transcriptional activity; P51450; Drosophila S2 Gal4-RORgamma UAS-luciferase reporter, 20 h; Potency, µM (doses to about 53.6 µM), for the others: top-dose activity change, negative = inhibition, usual class: inhibitors; actives 5.4% (n = 310,000); further: on the % scale 0 is the no-effect control and ±100 the full control effect; nearly all actives have a fitted effect of over 60% in size
Target sequence (P51450 whole entry, looked up, the tested form may be a part): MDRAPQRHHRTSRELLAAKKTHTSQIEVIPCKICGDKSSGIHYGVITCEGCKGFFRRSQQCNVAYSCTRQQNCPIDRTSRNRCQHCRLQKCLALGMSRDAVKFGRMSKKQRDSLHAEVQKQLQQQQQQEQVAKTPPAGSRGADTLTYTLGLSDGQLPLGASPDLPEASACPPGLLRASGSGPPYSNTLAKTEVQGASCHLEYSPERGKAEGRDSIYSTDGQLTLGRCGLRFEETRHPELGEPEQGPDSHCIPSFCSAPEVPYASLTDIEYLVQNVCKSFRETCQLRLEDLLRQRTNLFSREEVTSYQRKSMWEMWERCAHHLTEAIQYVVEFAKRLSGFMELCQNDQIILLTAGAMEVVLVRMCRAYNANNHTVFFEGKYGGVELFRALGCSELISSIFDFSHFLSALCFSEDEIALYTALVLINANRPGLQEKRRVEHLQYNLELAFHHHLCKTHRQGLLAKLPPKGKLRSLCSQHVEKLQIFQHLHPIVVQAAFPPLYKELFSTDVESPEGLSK
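Luminescence from a UAS-regulated Photinus luciferase reporter in stably transfected Drosophila Schneider cells is measured; decreased signal marks ROR gamma inhibition. Fusion expression is induced by 700 uM copper sulfate for 20 hr.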
SW480 rerep: inducers of DNA re-replication in SW480 colon cancer cells. SW480 DNA re-replication, Hoechst DNA content imaging, 48 h. Potency, µM (top dose mostly 46.1 µM), inactives show at the highest dose re-replication activation, most hits filed as activators. actives 1.8% (n = 340,000); further: % of control where 0% means no effect; nearly all actives have a fitted effect of over 55% in size
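SW480 cells exposed to compounds for 48 hr at 37 C, 5% CO2, then Hoechst-stained 40 min. Nuclear DNA content imaged by fluorescence scanning (405 nm excitation, 500-530 nm emission); re-replication scored as increased high-intensity nuclei.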
KB-V1 cytotox: kills drug-selected multidrug resistant KB-V1 cells; Potency, µM (series often up to 46.1 µM), hits mostly cytotoxic; KB-V1 MDR cells viability, CellTiter-Glo, 72 h; actives 3.4% (n = 400,000); further: on the % scale 0 is the no-effect control and ±100 the full control effect; nearly all actives have a fitted effect of over 60% in size
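KB-V1 MDR subline cells in DMEM (phenol-red free, 10% FBS) exposed to compounds in qHTS concentration series for 72 h at 37 degrees C. Viability read by CellTiter-Glo luminescence; concentration-effect curves fitted after normalization and correction.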
MCF10A rerep: DNA re-replication induction in MCF 10a cells; Potency, µM (doses to about 46.1 µM), for the others: top-dose activity, positive = re-replication, hits mostly activators; actives 2.9% (n = 350,000); AID 624296; MCF 10A DNA re-replication, Hoechst nuclear intensity, 48 h; further: % of control where 0% means no effect; nearly all actives have a fitted effect of over 50% in size
An asterisk follows results filed as active; [ ] = dose if it differs, or a comment. The list is not random: actives were taken first. Their share in the collection is about 10%. The call rests on the fitted dose curve; in most records, active means well fitted curve in the direction sought with a large enough effect; inconclusive means small, poorly fitted or top-dose-only effect, or another doubt; inactive means no such curve, though single readings can be large; an effect the other way counts as inactive or inconclusive. Potency means the concentration at half of the fitted maximal effect.

O=C1CC(C(=O)N(c2cccc(F)c2)C(C(=O)NC2CCCC2)c2ccccn2)CS1 (stereo not given) was read as Gal4-VP16 FLuc 1%, KB-3-1 tox inactive, RORgamma inh 7%, SW480 rerep 0%, KB-V1 cytotox inactive and MCF10A rerep -2%.
`Cn1cc([C@@H]2C[C@H]3CN(Cc4cccc(Cl)c4)C(=O)[C@]34CCCN24)c(-c2ccccc2)n1` gave Gal4-VP16 FLuc 4µM*, KB-3-1 tox inactive, RORgamma inh inconclusive, SW480 rerep -132%, KB-V1 cytotox inactive and MCF10A rerep inconclusive.
`COc1ccc(-c2nc3ccccc3[nH]2)cc1` gave Gal4-VP16 FLuc 8.9µM*, KB-3-1 tox inconclusive, RORgamma inh 7.9µM*, SW480 rerep 11%, KB-V1 cytotox inconclusive and MCF10A rerep -2%.
O=C(Nc1nnc(C(F)(F)F)s1)c1ccc(Br)s1 was read as Gal4-VP16 FLuc inconclusive, KB-3-1 tox 4.6µM*, RORgamma inh inconclusive, SW480 rerep 2%, KB-V1 cytotox 2.9µM* and MCF10A rerep 19%.
`COc1ccc(NC(=O)c2sc3nc4c(c(-c5ccc(OC)cc5)c3c2N)C(=O)CC(C)(C)C4)cc1` gave KB-3-1 tox inactive and KB-V1 cytotox inactive.
Screening Cc1cc(=O)[nH]c2cc(N)ccc12 returned KB-3-1 tox inactive and KB-V1 cytotox inactive.
`COc1ccc(Br)cc1S(=O)(=O)N(CC(=O)N1CCN(C)CC1)c1ccccc1` gave Gal4-VP16 FLuc 6%, RORgamma inh 1%, SW480 rerep -8% and MCF10A rerep inconclusive.
For COCCCNC(=S)N1CCN(C(=O)c2ccco2)CC1 the results were Gal4-VP16 FLuc 8%, KB-3-1 tox inactive, RORgamma inh 1%, SW480 rerep -3%, KB-V1 cytotox inactive and MCF10A rerep -6%.
`CSc1ccccc1NC(=S)NC1CCCC1` gave Gal4-VP16 FLuc 7.1µM*, KB-3-1 tox inactive, RORgamma inh 6.3µM*, SW480 rerep inconclusive, KB-V1 cytotox inactive and MCF10A rerep 1%.
Screening N=c1oc2ccc3ccccc3c2cc1C(N)=S returned Gal4-VP16 FLuc inconclusive, KB-3-1 tox inactive, RORgamma inh 6.3µM*, SW480 rerep inconclusive, KB-V1 cytotox inactive and MCF10A rerep 12µM*.
For COc1ccc(-c2n[nH]c(C(F)(F)F)c2-c2cc3ccccc3o2)c(O)c1 the results were Gal4-VP16 FLuc inconclusive, KB-3-1 tox inactive, RORgamma inh -90%, SW480 rerep 9%, KB-V1 cytotox 18µM* and MCF10A rerep -2%.
`CCCCN(C)CC(O)Cn1cc(/C=C/C(=O)c2ccc(OC)c(OC)c2)c2ccccc21` (stereo not given) gave KB-3-1 tox inconclusive and KB-V1 cytotox inactive.
`Cc1ccccc1NC(=O)CSc1nc2ccccc2c(=O)n1C` gave Gal4-VP16 FLuc 11µM*, KB-3-1 tox inconclusive, RORgamma inh inconclusive, SW480 rerep 1%, KB-V1 cytotox inconclusive and MCF10A rerep 10%.
`CC(NC(N)=O)C(=O)Nc1ccc(Cl)c(S(=O)(=O)Nc2ccc(Br)cc2)c1` (stereo not given) gave Gal4-VP16 FLuc 3.2µM*, KB-3-1 tox inactive, RORgamma inh 6.3µM*, SW480 rerep -41%[1.84 µM], KB-V1 cytotox inactive and MCF10A rerep inconclusive.
`COc1cc(C(=O)NCCCNc2nc3cc(C)cc(C)c3cc2C#N)cc(OC)c1OC` gave Gal4-VP16 FLuc -7%, KB-3-1 tox inconclusive, RORgamma inh inconclusive, SW480 rerep 14%, KB-V1 cytotox 5.8µM* and MCF10A rerep inconclusive.
For CCOC(=O)c1sc(NC(=O)CSc2nc(C)cc(C)n2)c(C#N)c1C the results were Gal4-VP16 FLuc -1%, KB-3-1 tox inactive, RORgamma inh -2%, SW480 rerep -1%, KB-V1 cytotox 8.2µM* and MCF10A rerep inconclusive.
COc1cc(C(=O)NC(=S)NC(C)C)cc(OC)c1OC was read as Gal4-VP16 FLuc inconclusive, KB-3-1 tox inactive, RORgamma inh 7.9µM*, SW480 rerep inconclusive, KB-V1 cytotox inconclusive and MCF10A rerep 0%.
CC1=NN(C(=O)c2ccncc2)C(=O)C1N=Nc1ccc2ccccc2c1 (stereo not given) was read as KB-3-1 tox inconclusive, SW480 rerep 24%, KB-V1 cytotox 6.5µM* and MCF10A rerep 12%.
`COc1ccc(C(=O)CC(=O)C(=O)Nc2ccccc2)cc1` gave Gal4-VP16 FLuc inconclusive, KB-3-1 tox inactive, RORgamma inh inconclusive, SW480 rerep inconclusive, KB-V1 cytotox inactive and MCF10A rerep 7%.
For Cc1cccc(C)c1NC(=O)Cn1c(=O)cc(C)c2c(C)nn(-c3cccc(Cl)c3C)c21 the results were KB-3-1 tox inactive and KB-V1 cytotox inactive.
For C=CCNc1nc(-c2cccc(OC)c2O)nc2ccccc12 the results were Gal4-VP16 FLuc 0%, KB-3-1 tox inactive, RORgamma inh -2%, SW480 rerep 4%, KB-V1 cytotox inactive and MCF10A rerep 23µM*.
COc1ccc(C2=NOC(COc3ccc4c(C)cc(=O)oc4c3)C2)c(OC)c1 (stereo not given) was read as Gal4-VP16 FLuc -1%, KB-3-1 tox 5.8µM*, RORgamma inh inconclusive, SW480 rerep 12µM*, KB-V1 cytotox 15µM* and MCF10A rerep 26µM*.
For CCCn1nc(NC(=O)c2cccc(Cl)c2)c2cc3cccc(C)c3nc21 the results were KB-3-1 tox inactive and KB-V1 cytotox inconclusive.
For CC(=O)NC(c1ccccc1)c1nc(-c2cccc(CO)c2)cs1 (stereo not given) the results were KB-3-1 tox inactive and KB-V1 cytotox inactive.
`COc1cccc(-c2ccc3ncnc(N(C)C)c3c2)c1` gave Gal4-VP16 FLuc 16% and RORgamma inh -33%.
Screening O=C(Nc1ccccc1C(=O)NCc1ccccc1)c1ccccc1Br returned Gal4-VP16 FLuc -8%, KB-3-1 tox inactive, RORgamma inh inconclusive, SW480 rerep -3%, KB-V1 cytotox inconclusive and MCF10A rerep 9%.
Screening CC1=NNC(=O)/C1=C\c1cn(-c2ccccc2)nc1-c1ccccc1 returned Gal4-VP16 FLuc 2%[10 µM], KB-3-1 tox inconclusive, RORgamma inh 1.1µM*, SW480 rerep 10%, KB-V1 cytotox inconclusive and MCF10A rerep 3.7µM*.

Screening data deposited in PubChem by National Center for Advancing Translational Sciences (NCATS).
